The text below walks through data of the supplement of paper PMC6555819.

This experiment concerns RARa:RXR (NR concentration 270 nM, RXRa partner concentration 90 nM). Nature of the experiment: PBM binding z-score (relative to random genomic background probes); higher = stronger binding; sequences stand for … in GC…GCGATTGACAGCGTAGAATGAAGG
The method, boiled down: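 For binding z-scores, the reference was random background probes on custom Agilent 4×180K protein-binding microarrays. These arrays were incubated 1 h with ligand-free nuclear receptor dimers in PBS pH 7.4, 2% milk, 0.02% Triton X-100, 1 mM DTT, 0.2 mg/mL BSA and 0.4 mg/ml salmon testes DNA. Fluorescence was scanned after antibody detection of each partner (one per run) and regression-normalized.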
For the sequence TGAATGAGGTTACAAGATCAGGGAACGTTGCAAA, the PBM binding z-score amounted to 1.68.
Consider CCTCGGAGGACAGAAGGACAGAGCTGTCCGCTTT, for which the PBM binding z-score is -0.66.
As for ATCCAAAGGTCGTGAGGTGAGTATACAGAAAGGC, the PBM binding z-score amounted to 4.91.
CCTTACGGGTGACGAGGTTATAGCACGACGAGCG had a PBM binding z-score of 1.52.
As for CCGACTGGGGCAAGGTTACGATAACGCACAGCCA, the PBM binding z-score was 0.767.
Take TATACAGGGTGAAAGGCCAGAGTACGAATGTCGA: the PBM binding z-score is 1.31.
Take CAAACTAGATCAAAGGTCAAAGTCGAGCCAACCA: the PBM binding z-score stood at 6.94.
In the case of TCTTGTAGATCAACCAGGTTAAGAAAGCCTGAGT it was 0.664; in that of TTAATGAGGTTAAAGATCAGGGAACGTGGCGTCG, 3.61.
Sequence ACTCGGCGGACAAAGGTCAGAGCTACGCCAGTGA gave a PBM binding z-score of 4.18.
In the case of TCTATGAGTTGATTAGGGCAACCGAAACAGCGGA it was 0.487; in that of ATCTCTAGGTAACGAAGTTCAGTGAATGCCGAAC, 0.507.
CTCGAAAGGTCGGTTGAGTTGAGTATACGGATAA: the PBM binding z-score was 1.81.
In the case of ACTATTAGTTGATTTAGGGCAACCGATACGACGC it was 0.345.
As to AGAATGAGGTTATTGAGATCAGGGAATTGCGGTC, the PBM binding z-score amounted to 1.84.
The value for ATCTCTAGGTAAGACTCAGTTCAGTGAAGAACGC was 0.197; that for CCTATTAGTTGACCATACGGGCAACCGAAGCTCG was -0.218; that for TTACCAAGGTGAAAGGTCCTTGATGCACGCCTTG was 2.31.
In the case of CCTAGTTGGTCCAGGTCACACACGCTATAGGTAC, the PBM binding z-score was determined as 2.66.
CCTCGGAGGACAGGAGGTCAGAGCTGTCCGCTTT gave a PBM binding z-score of 2.05.
The value for GTACCAAGGTGAATAGATCGTTGATGAGTAGGCG was 0.221.
CCTACTGGGCCACGAAAGGTCGTTGATTCAGTGA displayed a PBM binding z-score of 2.19.
CAAACTGGGTCACCGGAAGGTCAAAGTCCGCATG displayed a PBM binding z-score of 6.73.
TCTCGGAGGACACGCAGGTCAGAGCTTTCCAGAG showed a PBM binding z-score of 1.15.
With CCGAGTAGGTTATCGGGCATTCAGGCAACGGTGA, the PBM binding z-score worked out at 0.241.
Sequence TCTTGTAGGTCAACAGGAGGTTAAGAAAGATCGA registered a PBM binding z-score of 4.71.
TGAATTAGGTTAAAGATCAGGGAACGTGGCGTCG yielded a PBM binding z-score of 1.12.
For the sequence ATTCAAAGTTCATCTAGGTAACGTAAGATATGCT, the PBM binding z-score amounted to 3.44.
Take TAGCCTAGGTGATGCGGGCCAGTATAGTGTCGGC: the PBM binding z-score was -0.959.
On to TAGCCTAGGTCCTGGGCCAGTATACCACGCGAAC, for which the PBM binding z-score is -0.567.
On to CCTATTAGTTGACCATAAGGGCAAGCGAAGCTCG, for which the PBM binding z-score came to 0.913.
Regarding GGAACGCGGGCAAGTTGATAGCAGAGTTTGATGG, the PBM binding z-score was -0.839.
In turn, TCATATAGGTAATACAGGTGAATGTCGGCATCTA returned a PBM binding z-score of 1.2.
The value for ATCGAAAGGTCGACGAGGTGAGTTTACACCGTTT was 3.27; that for ATATGTAGGTTATCGGGTCATTCAGTTTGCGCAT was 3.54.
In the case of ACAGACAGGTGAGTGAAGGTAACGCAGCTGGACG, the PBM binding z-score amounted to 0.359.
Take CGTCCAAGGTCAGCAGATCAGTGAAAGCGACGTG: the PBM binding z-score turned out to be 3.08.
In the case of AGAATGAGGTTACCAAAGATCCGGGAAACGCTTG it was 1.76.
Regarding AGAACGAGGGCAATGAGTTGCTAGCACGGGTGGC, the PBM binding z-score stood at 0.256.
In the case of CAAACTAGGTCAAAGGTAAAAGTCGAGCCAACCA, the PBM binding z-score was 5.33.
